C diff growth: blocks growth of Clostridium difficile; Clostridium difficile clinical isolate growth, OD600, 24 h; stronger effect = lower value; growth activity, negative = inhibition, % at 16 µg/mL (by protocol); 0.25% of 86,000 active;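 active = mean growth activity at or below -80% and every replicate also at or below -80%; inconclusive = mean at or below -80% but some replicate above -80%; inactive = mean growth activity above -80%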;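 also: 0% = DMSO wells and -100% = levofloxacin 16 µg/mL wells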
Tcruzi prolif: blocks T. cruzi growth in NIH3T3 culture; inhibition, % at 8.34 µM; T. cruzi beta-gal in NIH3T3, GalScreen luminescence, 90 h; AID 624255; 5.9% of 77,000 active;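 active = mean inhibition above about 93%, with at least 55% of replicates each passing it, limit read from the data, passing the limit was not always enough; inconclusive = only one of those two conditions holds; inactive = neither condition holds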
Pf Dd2 growth: inhibitors of Plasmodium falciparum Dd2 growth | P. falciparum Dd2 growth, SYBR Green, 72 h; stronger effect = lower value | activity change, % at 10 µM | 2.3% of 94,000 active; in the data active = activity change below about -80%; inconclusive = no clear call, values can overlap the other calls
Numbers without * were called inactive. In the library only some 6.7% were active in any assay of this set; here they are far more common.

CC(C)NC(=O)N1[C@H](C#N)[C@H](c2ccc(C#CC3CCCCC3)cc2)[C@@H]1CO was read as C diff growth -5, Tcruzi prolif 93 and Pf Dd2 growth -81*.
`CNC[C@@H]1OCCCC[C@H](C)Oc2ccc(NC(=O)c3ccncc3)cc2C(=O)N([C@@H](C)CO)C[C@H]1C` gave Tcruzi prolif 54 and Pf Dd2 growth 3.
Cc1noc(C)c1NC(=O)N(C)C[C@H]1Oc2ccc(NS(=O)(=O)c3cn(C)cn3)cc2C(=O)N([C@@H](C)CO)C[C@@H]1C was read as Tcruzi prolif -1 and Pf Dd2 growth 15.
For CC(=O)N(C)C[C@@H]1Oc2ncc(C#Cc3ccccc3F)cc2C(=O)N([C@@H](C)CO)C[C@H]1C the results were C diff growth -5, Tcruzi prolif 32 and Pf Dd2 growth 3.
Screening COc1ccc(S(=O)(=O)Nc2ccc3c(c2)C(=O)N([C@@H](C)CO)C[C@H](C)[C@H](CN(C)S(=O)(=O)c2ccc(C)cc2)OCCCC[C@@H](C)O3)cc1 returned Pf Dd2 growth -66.
CC=Cc1ccc2n(c1=O)C[C@H]1[C@H](CO)[C@@H](C(=O)Nc3ccccc3)[C@@H]2N1C(=O)CC (mixture of isomers) was read as C diff growth -1, Tcruzi prolif 9 and Pf Dd2 growth 11.
Screening COc1ccc(S(=O)(=O)N[C@H]2CC[C@H](CC(=O)N3CCN(c4ccccc4)CC3)O[C@H]2CO)cc1 returned C diff growth -5, Tcruzi prolif 3 and Pf Dd2 growth 9.
Screening C[C@@H]1CCCCO[C@H](CN(C)Cc2ccc(C(F)(F)F)cc2)[C@@H](C)CN([C@@H](C)CO)C(=O)c2cc(NS(=O)(=O)c3ccccc3)ccc2O1 returned Tcruzi prolif 68 and Pf Dd2 growth -50.
CCCN(C)C[C@H]1OCCCC[C@@H](C)Oc2ccc(NC(=O)Nc3ccc(OC)cc3)cc2C(=O)N([C@H](C)CO)C[C@@H]1C was read as C diff growth 0, Tcruzi prolif 85 and Pf Dd2 growth -7.
For Cc1noc(C)c1NC(=O)N(C)C[C@H]1OCc2cn(nn2)CCCC(=O)N([C@H](C)CO)C[C@@H]1C the results were C diff growth 4, Tcruzi prolif -9 and Pf Dd2 growth 9.
Screening CN(C)CC#Cc1ccc([C@H]2[C@@H](CO)N3CCCCN(C(=O)Nc4ccccc4F)C[C@@H]23)cc1 returned C diff growth -1, Tcruzi prolif 33 and Pf Dd2 growth 5.
Screening COc1ccc2c3c([nH]c2c1)[C@H](CO)N(Cc1nccs1)CC31CN(Cc2cccnc2)C1 returned C diff growth 6 and Pf Dd2 growth -88*.
`COCC(=O)N1CC2(CN(Cc3ccccc3Cl)C2)c2c([nH]c3cc(OC)ccc23)[C@H]1CO` gave Pf Dd2 growth 5.
`C[C@@H]1CN([C@H](C)CO)C(=O)c2cccc(NC(=O)CCCCCC(=O)Nc3ccccc3N)c2O[C@H]1CN(C)Cc1ccncc1` gave C diff growth -3 and Pf Dd2 growth -19.
`N#C[C@@H]1[C@@H](c2ccc(C#CC3CCCCC3)cc2)[C@H](CO)N1C(=O)Nc1ccc(F)cc1` gave C diff growth 0 and Pf Dd2 growth -86*.
`COc1ccc2c3c(n(C)c2c1)[C@H](CO)NCC31CCN(Cc2ccc(F)cc2)CC1` gave C diff growth 26 and Pf Dd2 growth -83*.
`OC[C@@H]1[C@H](c2ccc(C#CC3(O)CCCC3)cc2)[C@H]2CN(Cc3ccncc3)CCCCN12` gave C diff growth -5, Tcruzi prolif 90 and Pf Dd2 growth 6.
C[C@@H]1CN([C@H](C)CO)C(=O)Cc2cc(NC(=O)c3ccncc3)ccc2O[C@@H]1CN(C)Cc1ccccc1 was read as C diff growth -1, Tcruzi prolif 45 and Pf Dd2 growth -29.
For CC(C)NC(=O)N1[C@@H](CO)[C@@H](c2ccccc2)C12CN(Cc1ccc(F)cc1)C2 the results were C diff growth 4 and Pf Dd2 growth -84*.
Screening CN(C)c1ccc2c(c1)[C@H]1C[C@H](CC(=O)NCc3ccc4c(c3)OCO4)O[C@H](CO)[C@H]1O2 returned Tcruzi prolif 85 and Pf Dd2 growth -66.
For C[C@@H]1CN([C@H](C)CO)C(=O)Cc2cc(NC(=O)Nc3ccc4c(c3)OCO4)ccc2O[C@H]1CN(C)Cc1ccc(C(=O)Nc2ccccc2N)cc1 the results were C diff growth 1, Tcruzi prolif 47 and Pf Dd2 growth 5.
`COc1ccc(NC(=O)Nc2ccc3c(c2)CC(=O)N([C@@H](C)CO)C[C@@H](C)[C@H](CN(C)CC2CC2)O3)cc1` gave C diff growth -3, Tcruzi prolif 26 and Pf Dd2 growth -41.
Screening COc1ccc(S(=O)(=O)N(C)C[C@@H]2OCCCC[C@@H](C)Oc3ccc(NC(=O)Nc4ccc5c(c4)OCO5)cc3C(=O)N([C@@H](C)CO)C[C@@H]2C)cc1 returned C diff growth 8, Tcruzi prolif 75 and Pf Dd2 growth -88*.
Screening N#C[C@@H]1[C@H](c2ccc(C#CC3CCCC3)cc2)[C@@H](CO)N1C(=O)Cc1ccccn1 returned C diff growth -3 and Pf Dd2 growth -76.
For COc1ccccc1-c1cnc2c(c1)C(=O)N([C@@H](C)CO)C[C@@H](C)[C@@H](CN(C)C(C)=O)O2 the results were C diff growth -2, Tcruzi prolif 12 and Pf Dd2 growth 48.
C[C@H]1CN([C@@H](C)CO)C(=O)c2cccc(NC(=O)CCCCCC(=O)Nc3ccccc3N)c2O[C@H]1CN(C)C(=O)Nc1ccc(C(F)(F)F)cc1 was read as C diff growth 12 and Pf Dd2 growth -92*.
Screening C[C@H]1CN([C@@H](C)CO)C(=O)c2cc(-c3cccnc3)cnc2O[C@H]1CN(C)Cc1ccc(Oc2ccccc2)cc1 returned C diff growth 2, Tcruzi prolif 31 and Pf Dd2 growth -22.
`C[C@@H]1CN([C@@H](C)CO)C(=O)c2c(c3ccccc3n2C)-c2ccccc2CO[C@@H]1CN(C)Cc1ccc(F)cc1` gave C diff growth 24 and Pf Dd2 growth -56.
Screening COc1ccc(NC(=O)Nc2ccc3c(c2)C(=O)N([C@H](C)CO)C[C@H](C)[C@H](CN(C)S(=O)(=O)c2ccc(C)cc2)OCCCC[C@H](C)O3)cc1 returned Pf Dd2 growth -61.
`O=C(Nc1ccc(F)cc1)N[C@@H]1C[C@@H]2O[C@@H](CO)CC[C@@H]2O[C@@H]1CCc1ccc(-c2ccccc2)cc1` gave C diff growth 15 and Pf Dd2 growth -22.
Screening Cc1ccccc1S(=O)(=O)N1[C@H](C#N)[C@H](c2ccc(C#CC3CCCC3)cc2)[C@@H]1CO returned C diff growth 8 and Pf Dd2 growth -90*.
For C/C=C/c1ccc([C@H]2[C@H](CO)N3CCCCN(C(=O)Nc4ccc(F)cc4)C[C@@H]23)cc1 the results were C diff growth 44, Tcruzi prolif 90 and Pf Dd2 growth -4.
`COc1ccccc1C#Cc1ccc([C@H]2[C@@H](C#N)N(C(=O)C3CCCC3)[C@@H]2CO)cc1` gave C diff growth -3 and Pf Dd2 growth -87*.

Assay outcomes (PubChem BioAssay)
